Data on 40 molecules can be found in PubChem BioAssay (Tox21).

Where “and” joins values, the source holds several entries; their conditions need not be identical. Equal entries are not always repeated. Records with an inconclusive call do not appear. A call without a number means that no potency is given here. A structure can be active in one record and inactive in another. Calls of active or inactive are those of the source. The call rests on the fitted dose curve.
Potency means the concentration at half of the fitted maximal effect.

A short description of the assay: qHTS assay to identify small molecule agonists of H2AX - cell viability counter screen (AID 1224847). Further: nearly all actives have a fitted effect of over 30% in size. On activity change, negative = cytotoxicity: top concentration of the series differs between compounds. The settings on record: CHO-K1 viability, CellTiter-Glo luminescence, 3 h; series mostly up to 154 µM; activity change, negative = cytotoxicity: at the top concentration. The source says:
National Center for Advancing Translational Sciences [NCATS]
NIH Chemical Genomics Center [NCGC]
U.S. Environmental Protection Agency [EPA]
National Institutes of Environmental Health Sciences [NIEHS]
National Toxicology Program [NTP]
U.S. Food and Drug Administration [FDA]
HTRF phospho-H2AX (Ser139) assay (Cisbio Bioassays, US) enables the quantitative detection of the histone variant H2AX when phosphorylated on serine 139. When double-stranded DNA breaks, either by ionizing radiation or endogenous physiological processes, H2AX becomes phosphorylated at Ser139. This phospho-Ser139 serves as a sensitive biomarker for the detection of such breaks, localizing the site of DNA repair. So, HTRF phospho-H2AX Ser139 is a pertinent assay to study genome stability, the cell cycle, DNA repair, and it serves as a biomarker for cancer, and to understand aging. Wild type CHO-K1 cells were used to identify the inducers of Phospho-H2AX Ser 139 from the Tox21 compound collections. Also cytotoxicity of the Tox21 10K compound library against the CHO-K1 cell line was tested by measuring the cell viability using CellTiter-Glo assay (Promega, Madison, WI).
Tox21 Assay Protocol Summary:
The CHO-K1 cells suspended in culture medium containing 10% FBS were dispensed at 1000 cells/ 3 ul/well in 1536-well white wall/solid bottom plates (Greiner Bio-One North America, NC) using a Multidrop Combi (Thermo Fisher Scientific Inc., Waltham, MA). After the assay plates were incubated at 37C overnight, 23 nl of compounds at 15 concentrations (from 5-48 columns) or positive control (from 1 to 4 columns) were transferred to the assay plates using a Pintool station (Wako, San Diego, CA) into each well resulting in a final DMSO concentration of 0.76%. After 3hr incubation at 37C, 3 uL/well CellTiter-Glo luminescent cell viability reagent (Promega Corporation, Madison, WI) was added using a Flying Reagent Dispenser (FRD) (Aurora Discovery, CA). After incubation at room temperature for 30 min, the luminescence intensity was read using a ViewLux plate reader (PerkinElmer, Waltham, MA).
Consider `CCCCn1cc[n+](C)c1`, for which the Potency entry was “inactive”.

Regarding `Cc1cc(Cl)ccc1OCC(=O)O`, the Potency result is “inactive”.

On to `CC(=O)O`, for which the Potency entry is “inactive”.

For `O=C(O)c1ccccc1O`, the Potency entry is “inactive”.

For the molecule `CC[n+]1ccccc1`, the Potency entry is “inactive and 1.26 µM (active)”.

In the case of `O=S(=O)(O)O`, the Potency entry was “inactive”.

As to `O=c1nc(O)n(Cl)c(=O)n1Cl`, the Potency result was “inactive”.

On to `O=C(O)c1nc(Cl)ccc1Cl`, for which the Potency entry is “inactive”.

Turning to `O=C(O)CCl`, the Potency entry is “inactive”.

With `OCCOc1ccccc1`, the Potency entry was “inactive”.

Take `CCCCCCCCCCCCCC[P+](CCCCCC)(CCCCCC)CCCCCC`: the Potency was 16 µM (active) and 28.6 µM (active) and 4 µM (active).

Take `CCCCn1cc[n+](C)c1C`: the Potency entry is “inactive”.

Regarding `C=CCOC(Cn1ccnc1)c1ccc(Cl)cc1Cl` (stereo not given), the Potency is 113 µM (active) and inactive.

As to `Nc1ccc(-c2ccc(N)c(Cl)c2)cc1Cl`, the Potency was 101 µM (active).

Consider `COP(=O)(OC)C(O)C(Cl)(Cl)Cl` (stereo not given), for which the Potency result is “inactive”.

In the case of `CCCC[n+]1cccc(C)c1`, the Potency result is “inactive”.

For `CCCCCCCCCCCC(=O)O`, the Potency entry is “inactive”.

As to `Oc1ccccc1-c1ccccc1`, the Potency result is “inactive”.

Turning to `Nc1ccc(-c2ccc(N)cc2)cc1`, the Potency entry is “inactive”.

`COc1ccccc1N`: the Potency result was “inactive”.

As for `Cc1cc(-c2ccc(N)c(C)c2)ccc1N`, the Potency result was “inactive”.

With `O=C(O)COc1ccc(Cl)cc1Cl`, the Potency result is “inactive”.

Turning to `O=C(O)C(Cl)(Cl)Cl`, the Potency result is “inactive”.

As for `CCNc1nc(Cl)nc(NCC)n1`, the Potency result is “inactive”.

`CCOP(=S)(OCC)Oc1ccc2c(C)c(Cl)c(=O)oc2c1`: the Potency entry was “inactive”.

For the molecule `Cc1cc(Cl)ccc1N`, the Potency entry is “inactive”.

Turning to `CC[N+]1(C)CCCC1`, the Potency result was “inactive”.

As to `CCn1cc[n+](C)c1C`, the Potency result is “inactive”.

Consider `COP(=O)(OC)OC=C(Cl)Cl`, for which the Potency result is “inactive”.

On to `CCC(=O)C(CC(C)N(C)C)(c1ccccc1)c1ccccc1` (stereo not given), for which the Potency result was “inactive”.

Consider `Nc1ccccc1`, for which the Potency entry is “inactive”.

Turning to `O=C(O)C(Cl)Cl`, the Potency entry is “inactive”.

For `O=C(O)CC(O)(CC(=O)O)C(=O)O`, the Potency entry is “inactive”.

On to `CN(C)[C@@H]1C(=O)C(C(N)=O)=C(O)[C@@]2(O)C(=O)C3=C(O)c4c(O)cccc4[C@@](C)(O)[C@H]3[C@H](O)[C@@H]12`, for which the Potency entry was “inactive”.

For the molecule `O=[N+]([O-])O`, the Potency result was “inactive”.

Consider `C[C@]12CCC(=O)C=C1CC[C@@H]1[C@@H]2CC[C@]2(C)C(=O)CC[C@@H]12`, for which the “activity change, negative = cytotoxicity” value is -5.4% [at 70.9 µM] (inactive).

Consider `CCCC[n+]1ccccc1`, for which the Potency result was “inactive”.

As for `Nc1ccc(Cl)cc1`, the Potency result is “inactive”.

On to `Oc1cccc2cccnc12`, for which the “activity change, negative = cytotoxicity” value is 8.48% [at 70.9 µM] (inactive).

As to `O=c1[nH]c(=O)n(Cl)c(=O)n1Cl`, the Potency result is “inactive”.
